Shown are actives, neighbours in structure and some others; about 2.3% of the full set was active somewhere.
M1 antag: antagonists of human M1 muscarinic receptor. AID 588852. 360,000 compounds, 1.3% hits. P11229. inhibition, % at 3 µM. CHO-K1 hM1, Fluo-8 calcium fluorescence, ACh EC80 antagonist;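 active = percent inhibition above its own plate's cutoff, namely the mean of that plate's compound wells plus 3 SD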;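 note: peak over basal fluorescence ratio during 140 s after agonist addition; 0% = ACh EC80 plus DMSO and 100% = DMSO alone without agonist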
Target sequence (P11229 whole entry, looked up): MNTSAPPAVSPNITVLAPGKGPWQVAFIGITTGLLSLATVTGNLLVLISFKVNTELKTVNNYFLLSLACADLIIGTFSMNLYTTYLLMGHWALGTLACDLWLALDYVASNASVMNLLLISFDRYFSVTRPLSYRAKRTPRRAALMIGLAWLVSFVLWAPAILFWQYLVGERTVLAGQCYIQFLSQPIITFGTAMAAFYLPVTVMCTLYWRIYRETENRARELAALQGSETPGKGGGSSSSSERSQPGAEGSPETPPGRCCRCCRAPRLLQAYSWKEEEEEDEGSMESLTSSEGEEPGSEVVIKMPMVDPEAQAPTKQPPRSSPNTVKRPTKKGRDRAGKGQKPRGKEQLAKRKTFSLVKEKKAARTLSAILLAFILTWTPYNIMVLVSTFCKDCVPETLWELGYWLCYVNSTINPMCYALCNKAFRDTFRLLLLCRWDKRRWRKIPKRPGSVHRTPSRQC
CHO-K1 Ca antag: M1 antagonist counterscreen hit in parental CHO-K1 cells. ATP-induced calcium, Fluo-8 fluorescence. inhibition, % at 3 µM. 360,000 compounds, 0.6% hits;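 active = inhibition above a per-plate cutoff, the plate's mean sample inhibition plus 3 SD, cut at about 24% in these data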;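 note: 0% = DMSO plus EC80 ATP and 100% = DMSO alone without ATP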
CHO-K1 Ca PAM: counter-screen for M1 PAMs: effect in parental CHO-K1 cells | activation, % at 3 µM | 360,000 compounds, 0.02% hits | ATP EC20, Fluo-8 calcium fluorescence; 0% at ATP EC20, 100% at ATP max | AID 602247;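 active = activation above the run cutoff, the mean activation of all test compounds plus 3 SD, cut at about 40% in these data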;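 note: peak over basal fluorescence ratio in a 140 s read after ATP addition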
CHO-K1 Ca ag: nonselective activator or artifact in parental CHO-K1 cells | Fluo-8 calcium fluorescence; scaled to maximal ATP response, vehicle zero | activation, % at 3 µM | 360,000 compounds, 0.48% hits; in the data active = activation above about 15%;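 note: untransfected CHO-K1 host cells lacking M1 receptor as counterscreen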
CHRM1 PAM: human CHRM1 positive allosteric modulation | CHO-K1 hM1, Fluo-8 calcium fluorescence, ACh EC20; 0% = ACh EC20, 100% = maximal ACh | 360,000 compounds, 0.088% hits | P11229 | activation, % at 3 µM; in the data active = activation above about 19%, passing the limit was not always enough
M1 ag: human M1 muscarinic receptor agonism | P11229 | CHO-K1 hM1, Fluo-8 calcium fluorescence, agonist mode; 0% DMSO, 100% acetylcholine EC100 | activation, % at 3 µM | 360,000 compounds, 0.33% hits;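 active = activation above the run's mean compound activation plus 3 SD, cut at about 16% in these data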;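 note: peak over basal fluorescence ratio within a 140 s kinetic read after compound addition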
Numbers without * were called inactive.

SMILES | M1 antag | CHO-K1 Ca antag | CHO-K1 Ca PAM | CHO-K1 Ca ag | CHRM1 PAM | M1 ag
CCc1nc2ccc(C(=O)N3CCN(C)CC3)cn2c1N(C)CCC(C)C | -7 | -6 | 20 | 1 | 5 | -9
CCN1/C(=C/c2ccc3cc(C)ccc3[n+]2CC)Sc2ccccc21 | 66* | 58* | -8 | 36* | -19 | 47*
Cc1nn(-c2ccc(NC(=O)c3ccncc3)cc2)c(C)c1Cl | 32* | 9 | -5 | 13 | -20 | 2
CCOC(=O)N(C)C[C@@H]1OCc2cnnn2CCCC(=O)N([C@H](C)CO)C[C@H]1C | 20 | 7 | -5 | 0 | -9 | -3
COc1ccc(N2CCN(C(CNC(=O)C(=O)NCc3ccc4c(c3)OCO4)c3ccco3)CC2)cc1 (centres undefined) | -8 | -9 | 8 | 1 | 17 | -1
CCc1noc(C)c1C(=O)OCC(=O)Nc1nc(-c2ccc(F)c(F)c2)cs1 | 42* | -11 | 4 | 5 | -22 | -2
COc1ccc(-c2nc3ccccn3c2NCc2ccc3c(c2)OCO3)cc1 | 13 | 4 | 3 | 3 | -9 | -1
Cc1nc(SCC(=O)Nc2ccccc2Cl)c2c(C)c(C)sc2n1 | -9 | 5 | 1 | 0 | 5 | -1
O=C(NCc1ccccc1)c1noc2c1CCCCC2 | -8 | -29 | 12 | 0 | 19 | -10
COc1ccc(/C=C/CN2CCC(C(=O)NC(c3ccc(F)cc3)c3ccc4ccccc4n3)CC2)cc1 (centres undefined) | 11 | -11 | 12 | 2 | -13 | -7
Cc1cccc(C(=O)NC(=S)NNC(=O)Cc2ccccc2)c1 | 2 | 16 | -14 | 1 | -6 | 15
O=C(Nc1ccc(-c2n[nH]c(=S)o2)cc1)c1ccccc1Cl | 2 | -2 | 10 | 6 | 3 | -3
N#CC1=C(N)OC2=C(CC/C2=C\c2ccccc2)C1c1ccccc1 (centres undefined) | 31* | 26* | 2 | 21* | -10 | 18*
NC(CSC(c1ccccc1)(c1ccccc1)c1ccccc1)C(=O)O (centres undefined) | 40* | -11 | 18 | 0 | -25 | -8
COc1ccc(N(CC(=O)N2c3ccccc3CC2C)S(=O)(=O)c2c(C)nn(C)c2C)cc1 (centres undefined) | 28* | 18 | -5 | 6 | -10 | -7
CC(=O)Nc1cccc(NC(=O)NC2CC(=O)N(c3ccc4c(c3)OCCO4)C2)c1 (centres undefined) | -11 | -12 | 13 | 0 | 6 | 0
Cc1cc(C(=O)COC(=O)c2nn(C)c(=O)c3ccccc23)c(C)n1C | -8 | -12 | -15 | 0 | 12 | -2
CC(C)(C)OC(=O)NCCCC[C@H](NC(=O)c1nc[nH]c1C(=O)N[C@@H](CCCCNC(=O)OC(C)(C)C)C(=O)OC(C)(C)C)C(=O)OC(C)(C)C | 17 | -19 | 17 | 1 | -5 | -2
O=c1oc2ccccc2c(Nc2ccc(F)cc2)c1[N+](=O)[O-] | -17 | -9 | 15 | 19* | 10 | 0
CCCCNC(=O)C1(C)CCN1C(=O)c1cc(F)ccc1C (centres undefined) | -7 | 0 | 0 | 0 | 3 | -1
OC(CNCc1ccccc1)(c1ccccc1)c1ccccc1 | -1 | -17 | 20 | 15* | 3 | -5
CN=c1scc(C)n1/N=C/c1cc(Br)c(O)c(OC)c1 | -9 | -12 | 8 | 0 | 5 | -5
COc1ccc(NC(=O)CS(=O)CC(=O)Nc2ccc(NC(C)=O)cc2)cc1 (centres undefined) | -3 | -2 | -9 | -1 | 17 | 1
CCCCCCCCCCCCCCCC[n+]1cccc(C(=O)N(CC)CC)c1 | 57* | -11 | 15 | 0 | -23 | -3
COc1cccc(C(=O)N2CCN(C3CCC(c4ccccc4)CC3)CC2)c1OC (centres undefined) | 22 | -12 | 2 | 1 | -11 | 43*
CCC(=O)c1ccc(OCC(O)CN2CCN(C(c3ccccc3)c3ccccc3)CC2)cc1 (centres undefined) | 70* | -41 | 23 | 1 | -34 | -13
CCOc1ccc(NC(=S)N2CCC(C(=O)c3ccc(OC)cc3)CC2)cc1 | -30 | -12 | 15 | 1 | 29* | 0

Screening data: PubChem BioAssay, The Scripps Research Institute Molecular Screening Center
